Data taken from PubChem BioAssay (Tox21).
Several values for one entry are separate records, joined by “and”; a condition that tells them apart may be missing. Equal entries are not always repeated. Inconclusive results are not listed. The source holds several records for some structures; these can differ, active in one and inactive in another. Activity calls are given as the source filed them. The call rests on the fitted dose curve; in most records, active means well fitted activation curve with a large enough effect in the repeat runs; inconclusive means weak or mixed curves; inactive means flat fitted curve, though single readings scatter.

test: A CellTox Green Cytotoxicity Assay to monitor cytotoxicity in HepG2 cells - 40 hour (AID 1224879); conditions: CellTox Green fluorescence; series mostly up to 76.8 µM; cytotoxicity increase: at the top concentration; further: nearly all actives have a fitted effect of over 40% in size
Excerpt: National Center for Advancing Translational Sciences [NCATS]
NIH Chemical Genomics Center [NCGC]
U.S. Environmental Protection Agency [EPA]
National Institutes of Environmental Health Sciences [NIEHS]
National Toxicology Program [NTP]
Cell-based models are critical for drug discovery. Determining the natural cytotoxic effects resulting from test compounds is an essential research activity. A CellTox Green Cytotoxicity Assay to monitor cytotoxicity in real time of continues cell culture during 40 hours of the compound treatment was used to screen Tox21 10K library compounds in HepG2 cells. CellTox Green Cytotoxicity Assay is a nonlytic, homogeneous, biofluorescent method to measure cytotoxicity in cell culture after experimental manipulation. The assay system uses a proprietary asymmetric cyanine dye that is excluded from viable cells but preferentially stains the dead cell's DNA. […] Viable cells produce no appreciable increases in fluorescence. Therefore, the fluorescence signal produced by the binding interaction with dead cell DNA is proportional to cytotoxicity.
The mixture of HepG2 cell suspension and reagents were dispensed at 600cells/6 ul/well in 1536-well tissue culture treated black solid bottom plates using a Multidrop dispenser. After the assay plates were incubated at a 37 C/5% CO2 incubator for 5 hours, 23 nL of compounds dissolved in DMSO, positive and negative controls was transferred to the assay plate by a pintool work station. The plates were incubated at 37 C for 40 hours. The fluorescence intensity were measured at 0h, 8h, 16h, 24h, 32h and 40h time points using ViewLux plate reader during compound treatment.
On the % scale 0 is the no-effect control and ±100 the full control effect; potency means the concentration at half of the fitted maximal effect.

| SMILES | Potency | cytotoxicity increase |
| --- | --- | --- |
| O=C1OC2(c3ccc(O)cc3Oc3cc(O)ccc32)c2ccccc21 | 616 nM (active) and 301 nM (active) |  |
| OCC(CO)N[C@H]1C[C@](O)(CO)[C@@H](O)[C@H](O)[C@H]1O |  | 1.65% [at 35.3 µM] (inactive) |
| O=C(O)CP(=O)(O)O |  | -0.354% [at 35.3 µM] (inactive) |
| CCCCN(CCO)CCCC |  | -10.6% (inactive) |
| CC(=O)N[C@@H](CS)C(=O)O | inactive |  |
| CCCCCCC(O)CCCCCCCCCCC(=O)O (stereo not given) |  | 1.32% (inactive) |
| O=C(Cl)c1cccc(C(=O)Cl)c1 | inactive |  |
| c1ccc2n[nH]nc2c1 | inactive |  |
| BrC1CCC(Br)C(Br)CCC(Br)C(Br)CCC1Br (stereo not given) | inactive |  |
| CC(=O)Nc1ccc(C(=O)CCl)cc1 | inactive and 19.5 µM (active) |  |
| Cc1cccc2n[nH]nc12 |  | 3.91% (inactive) |
| Cc1ccc(S(=O)(=O)Oc2ccc(N=Nc3ccc(-c4ccc(N=Nc5c(O)ccc6cc(S(=O)(=O)O)cc(S(=O)(=O)O)c56)c(C)c4)cc3C)cc2)cc1 | inactive |  |
| C=CS(=O)(=O)O |  | -7.89% (inactive) |
| Nc1nc(=S)c2[nH]cnc2[nH]1 | inactive |  |
| C[N+]1([O-])CCOCC1 |  | 18.6% (inactive) |
| Cc1cc(C2(c3cc(C)c(O)cc3C)OS(=O)(=O)c3ccccc32)c(C)cc1O | inactive |  |
| CCCCCCCCCCCCCC[P+](CCCC)(CCCC)CCCC | 19.4 µM (active) and 17.4 µM (active) |  |
| C#CC(C)(CC)OC(=O)c1ccccc1C(=O)O (stereo not given) |  | -7.32% [at 35.3 µM] (inactive) |
| Cc1cccc(O)c1C |  | -2.53% (inactive) |
| CCCN[C@H]1CCc2nc(N)sc2C1 | inactive |  |

| SMILES | Potency | cytotoxicity increase |
| --- | --- | --- |
| Cc1cc(OCCOCC[N+](C)(C)Cc2ccccc2)ccc1C(C)(C)CC(C)(C)C | 13.7 µM (active) and 8.49 µM (active) |  |
| NC12CC3CC(CC(C3)C1)C2 |  | -16.3% [at 35.3 µM] (inactive) |
| COC(c1ccccc1)(c1ccccc1)[C@H](Oc1nc(C)cc(C)n1)C(=O)O |  | -23.9% [at 35.3 µM] (inactive) |
| Oc1ccc(Cl)cc1Cc1cc(Cl)ccc1O |  | -10.4% [at 35.3 µM] (inactive) |
| CC(C)(C)NC(=O)[C@@H]1CN(Cc2cccnc2)CCN1C[C@@H](O)C[C@@H](Cc1ccccc1)C(=O)N[C@H]1c2ccccc2C[C@H]1O | inactive |  |
| CCC[C@H](N[C@@H](C)C(=O)N1[C@H](C(=O)O)C[C@@H]2CCCC[C@@H]21)C(=O)OCC | inactive |  |
| CCn1cc(C(=O)O)c(=O)c2cc(F)c(N3CCNC(C)C3)c(F)c21 (stereo not given) |  | -0.609% [at 35.3 µM] (inactive) |
| CCOC(=O)C(C)C(C)=O (stereo not given) |  | 12.7% (inactive) |
| O=c1n(CC2CO2)c(=O)n(CC2CO2)c(=O)n1CC1CO1 (stereo not given) |  | 26.1% (inactive) |
| CC(COc1ccccc1)N(CCCl)Cc1ccccc1 (stereo not given) | 55.5 µM (active) |  |
| CCCCCCCCCCCCCCCCCl |  | 1.26% [at 15.8 µM] (inactive) |
| O=C(O)Cn1cnnn1 |  | -10.4% [at 35.3 µM] (inactive) |
| CC(C)(C)c1cc(C(C)(C)C)c(O)c(C(C)(C)C)c1 | 49 µM (active) |  |
| CC1=CC(=O)c2ccccc2C1=O | 43.6 µM (active) and 26.8 µM (active) |  |
| CCN(CC)c1ccc2c(C)cc(=O)oc2c1 | inactive |  |
| CCc1ccc(C(c2ccc(CC)cc2)C(Cl)Cl)cc1 | inactive |  |
| Nc1ccc(O)cc1 |  | 5.23% [at 35.3 µM] (inactive) |
| Cc1ccc(-c2cc(C(F)(F)F)nn2-c2ccc(S(N)(=O)=O)cc2)cc1 | 48.8 µM (active) and 49 µM (active) |  |
| O=Nc1ccc(Nc2ccccc2)cc1 | 49.2 µM (active) and 49 µM (active) |  |
| c1ccc2cc3c(ccc4ccccc43)cc2c1 | 21.9 µM (active) and inactive |  |
